Laboratory results as given in PubChem BioAssay.
Calls of active or inactive are those of the source.

What was measured:
[1] = system: Plasmodium falciparum Sir2 (PF13_0152, Sir2A); test: pfSir2 binders on small-molecule microarrays, primary screen, biochemical, small-molecule microarray, 635 nm fluorescence (AID 1098); conditions: small-molecule microarray binding, fluorescence 635 nm; higher = more signal;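 note: score merges spot fluorescence intensity with its signal-to-noise ratio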
[2] = small-molecule microarray binders of probe aDKK1, primary screen, biochemical, biotinylated probe, 635/667 nm fluorescence (AID 1099); conditions: higher = more signal;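 note: score merges 667nm spot fluorescence with signal to noise across triplicate slides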
[3] = small-molecule microarray binders of probe aCHRDL2, primary screen, biochemical, biotinylated probe, 635/667 nm fluorescence (AID 1100); conditions: higher = more signal
[4] = splicing luciferase reporter signal modulators, primary screen, spliceosome inhibition project, cell-based, HEK293, splice +/- reporter (AID 1101); conditions: luminescence, 24 h, higher = more signal, called active from +8 up or from −8 down;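 note: HEK293 cells carrying a splicing-competent luciferase reporter gene; test concentration not given here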
[5] = target: Fibroblast growth factor 10 (Homo sapiens) (UniProt O15520); test: FGF10 binders on small-molecule microarrays, primary screen, biochemical, small-molecule microarray, 635 nm fluorescence (AID 1102); conditions: FGF10 binding, fluorescence 635 nm, higher = more signal
Fibroblast growth factor 10 (Homo sapiens), sequence (O15520 whole entry, looked up): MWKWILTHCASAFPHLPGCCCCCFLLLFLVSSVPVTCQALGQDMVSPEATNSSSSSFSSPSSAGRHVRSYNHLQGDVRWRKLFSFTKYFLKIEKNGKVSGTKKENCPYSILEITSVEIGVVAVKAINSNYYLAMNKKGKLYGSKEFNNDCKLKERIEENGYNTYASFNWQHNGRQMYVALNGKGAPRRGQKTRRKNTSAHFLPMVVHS

[6] = system: glycogen synthase kinase-3 (GSK3A per assay name; protocol says GSK3B); test: GSK3 binders on small-molecule microarrays, primary screen, biochemical, small-molecule microarray, 635 nm fluorescence, GSK3A (AID 1103); conditions: small-molecule microarray binding, fluorescence 635 nm; higher = more signal; note: the record names both GSK3A and GSK3B
[7] = target: Epidermal growth factor receptor (Homo sapiens) (UniProt P00533); test: EGFR binders on small-molecule microarrays, primary screen, biochemical, small-molecule microarray, 635 nm fluorescence (AID 1104); conditions: EGFR binding, higher = more signal;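 note: score merges 667 nm emission intensity with spot signal to noise over triplicate slides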
Epidermal growth factor receptor (Homo sapiens), sequence (P00533 whole entry, looked up): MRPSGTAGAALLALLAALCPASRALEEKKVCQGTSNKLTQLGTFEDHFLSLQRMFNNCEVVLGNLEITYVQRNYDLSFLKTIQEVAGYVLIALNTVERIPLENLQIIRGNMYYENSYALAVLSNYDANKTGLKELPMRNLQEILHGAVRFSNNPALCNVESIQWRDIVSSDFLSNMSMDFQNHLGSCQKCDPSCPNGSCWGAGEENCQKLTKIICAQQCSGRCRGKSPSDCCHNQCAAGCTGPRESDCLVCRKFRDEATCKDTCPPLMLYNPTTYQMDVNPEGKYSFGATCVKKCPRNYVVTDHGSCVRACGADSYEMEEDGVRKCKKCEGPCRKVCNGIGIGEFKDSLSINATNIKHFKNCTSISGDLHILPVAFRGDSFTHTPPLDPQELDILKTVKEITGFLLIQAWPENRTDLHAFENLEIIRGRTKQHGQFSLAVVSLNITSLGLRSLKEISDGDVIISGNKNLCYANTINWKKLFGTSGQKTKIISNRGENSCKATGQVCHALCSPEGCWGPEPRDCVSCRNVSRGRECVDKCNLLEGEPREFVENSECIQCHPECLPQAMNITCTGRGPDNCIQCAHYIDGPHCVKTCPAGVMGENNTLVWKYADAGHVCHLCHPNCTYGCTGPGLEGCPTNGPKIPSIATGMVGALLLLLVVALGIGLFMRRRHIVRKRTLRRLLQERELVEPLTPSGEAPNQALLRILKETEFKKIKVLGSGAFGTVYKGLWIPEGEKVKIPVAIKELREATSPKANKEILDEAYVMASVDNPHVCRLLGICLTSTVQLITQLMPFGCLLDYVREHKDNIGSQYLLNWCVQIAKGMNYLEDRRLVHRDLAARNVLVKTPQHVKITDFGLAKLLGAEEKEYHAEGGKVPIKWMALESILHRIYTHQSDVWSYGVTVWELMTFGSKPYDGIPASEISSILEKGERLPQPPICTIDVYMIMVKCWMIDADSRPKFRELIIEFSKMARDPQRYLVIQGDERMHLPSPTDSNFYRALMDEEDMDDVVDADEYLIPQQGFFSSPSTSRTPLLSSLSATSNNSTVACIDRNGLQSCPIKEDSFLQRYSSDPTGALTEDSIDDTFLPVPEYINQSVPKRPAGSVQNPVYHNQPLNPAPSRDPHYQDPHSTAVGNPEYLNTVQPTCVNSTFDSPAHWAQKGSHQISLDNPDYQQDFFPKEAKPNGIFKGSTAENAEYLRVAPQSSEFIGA

[8] = target: Follistatin-related protein 3 (Homo sapiens) (UniProt O95633); test: FSTL3 binders on small-molecule microarrays, primary screen, biochemical, small-molecule microarray, 635 nm fluorescence (AID 1105); conditions: FSTL3 binding, higher = more signal;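 note: score merges emission near 667 nm and signal to noise per printed spot across three slides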
Follistatin-related protein 3 (Homo sapiens), sequence (O95633 whole entry, looked up): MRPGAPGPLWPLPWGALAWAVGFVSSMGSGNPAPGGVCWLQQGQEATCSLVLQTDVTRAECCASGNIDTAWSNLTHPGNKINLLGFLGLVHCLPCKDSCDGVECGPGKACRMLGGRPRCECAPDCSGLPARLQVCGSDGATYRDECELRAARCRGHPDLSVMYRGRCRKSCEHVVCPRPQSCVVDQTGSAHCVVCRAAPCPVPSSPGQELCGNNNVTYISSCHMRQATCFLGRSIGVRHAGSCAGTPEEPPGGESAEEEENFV

[9] = target: Dickkopf-related protein 1 (Homo sapiens) (UniProt O94907); test: DKK1 binders on small-molecule microarrays, primary screen, biochemical, small-molecule microarray, 635 nm fluorescence scan (AID 1106); conditions: DKK1 binding, higher = more signal;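 note: score merges emission near 667 nm with signal to noise over three replicate slides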
Dickkopf-related protein 1 (Homo sapiens), sequence (O94907 whole entry, looked up): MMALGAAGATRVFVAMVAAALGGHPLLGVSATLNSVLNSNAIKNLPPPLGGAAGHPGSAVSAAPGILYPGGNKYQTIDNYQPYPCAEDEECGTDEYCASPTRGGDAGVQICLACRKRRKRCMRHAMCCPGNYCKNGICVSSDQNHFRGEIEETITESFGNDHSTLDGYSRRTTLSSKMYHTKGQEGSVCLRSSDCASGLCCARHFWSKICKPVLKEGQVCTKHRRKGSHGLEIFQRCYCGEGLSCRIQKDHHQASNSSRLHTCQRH

[10] = system: Inhibin beta A chain (activin A); test: INHBA (activin A) binders on microarrays, primary screen, biochemical, small-molecule microarray, 635 nm fluorescence scan (AID 1107); conditions: small-molecule microarray binding, higher = more signal;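 note: mouse activin A protein probed at 4.33 µg/mL on printed slides; score merges bound-protein fluorescence near 667 nm with spot signal-to-noise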
[11] = system: Human papillomavirus type 1a protein E7 (residues 44-93); test: HPV1a E7 fragment binders on microarrays, primary screen, biochemical, small-molecule microarray, residues 44-93, 635 nm fluorescence (AID 1108); conditions: small-molecule microarray binding, fluorescence 635 nm; higher = more signal;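 note: E7 fragment applied at 1 µg/mL in TBST for 1 h at 4 C; score combines spot fluorescence with its signal to noise ratio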
[12] = modulators of HCV replicon luciferase signal, primary screen, HCV replication inhibitor project, Huh7 cells, luciferase reporter (AID 1109); conditions: 48 h, higher = more signal;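 note: huh7 hepatoma cells harbouring a luciferase neomycin HCV replicon reporter; luciferase luminescence as measure of HCV replicon replication; test concentration not given here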
[13] = target: Left-right determination factor 2 (Homo sapiens) (UniProt O00292); test: LEFTY2 binders on small-molecule microarrays, primary screen, biochemical, small-molecule microarray, 635 nm fluorescence scan (AID 1110); conditions: LEFTY2 binding, higher = more signal
Left-right determination factor 2 (Homo sapiens), sequence (O00292 whole entry, looked up): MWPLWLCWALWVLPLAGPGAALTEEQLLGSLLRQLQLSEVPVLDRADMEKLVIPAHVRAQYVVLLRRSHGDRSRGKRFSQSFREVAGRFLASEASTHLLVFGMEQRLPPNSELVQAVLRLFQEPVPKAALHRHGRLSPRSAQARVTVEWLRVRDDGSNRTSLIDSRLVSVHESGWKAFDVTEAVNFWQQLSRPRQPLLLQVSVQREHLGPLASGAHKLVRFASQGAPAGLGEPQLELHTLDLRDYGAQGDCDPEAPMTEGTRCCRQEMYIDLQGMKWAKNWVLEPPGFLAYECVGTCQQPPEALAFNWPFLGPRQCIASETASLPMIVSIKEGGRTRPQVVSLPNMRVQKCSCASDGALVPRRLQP

[14] = target: Calmodulin-1 (Homo sapiens) (UniProt P0DP23); test: CALM1 binders on microarrays, EGTA buffer, profiling panel, biochemical, small-molecule microarray, Cy5-labelled CALM1 (AID 1111); conditions: Cy5-CALM1 binding fluorescence, higher = more signal;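 note: labelled calmodulin applied in Tris saline Tween buffer holding calcium plus EGTA and DTT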
[15] = target: Calmodulin-1 (Homo sapiens) (UniProt P0DP23); test: calcium-bound CALM1 binders on microarrays, profiling panel, artefact control for SMM control-protein annotation, biochemical, small-molecule microarray, Cy5-labelled CALM1, plus calcium (AID 1112); conditions: Cy5-CALM1 binding fluorescence, higher = more signal;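 note: score merges spot fluorescence with signal to noise from triplicate slides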
[16] = small-molecule microarray binders of probe aWnt5a, primary screen, biochemical, biotinylated probe, 635/667 nm fluorescence (AID 1113); conditions: higher = more signal;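 note: score merges 667 nm fluorescence intensity with signal-to-noise per printed feature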
[17] = small-molecule microarray binders of probe aShh, primary screen, biochemical, biotinylated probe, 635/667 nm fluorescence (AID 1114); conditions: higher = more signal;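 note: probe is biotin-labelled aShh protein from a stem cell growth factor screen; measures binding of labelled protein to compounds printed on the slide; score merges feature fluorescence at 667 nm with signal-to-noise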
[18] = small-molecule microarray binders of probe aNog, primary screen, biochemical, biotinylated probe, 635/667 nm fluorescence (AID 1115); conditions: higher = more signal;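 note: probe is biotinylated aNog protein used at 0.15 µg/mL for 1 h at 4 C; z-score combines 667 nm fluorescence of each spot with its signal to noise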
[19] = target: Torsin-1A-interacting protein 1 (Homo sapiens) (UniProt Q5JTV8); test: LAP1 binders from COS7 cell lysate, primary screen, small-molecule microarray, 635/667 nm fluorescence (AID 1116); conditions: COS7-hLAP1 lysate binding, 635 nm fluorescence, higher = more signal
Torsin-1A-interacting protein 1 (Homo sapiens), sequence (Q5JTV8 whole entry, looked up): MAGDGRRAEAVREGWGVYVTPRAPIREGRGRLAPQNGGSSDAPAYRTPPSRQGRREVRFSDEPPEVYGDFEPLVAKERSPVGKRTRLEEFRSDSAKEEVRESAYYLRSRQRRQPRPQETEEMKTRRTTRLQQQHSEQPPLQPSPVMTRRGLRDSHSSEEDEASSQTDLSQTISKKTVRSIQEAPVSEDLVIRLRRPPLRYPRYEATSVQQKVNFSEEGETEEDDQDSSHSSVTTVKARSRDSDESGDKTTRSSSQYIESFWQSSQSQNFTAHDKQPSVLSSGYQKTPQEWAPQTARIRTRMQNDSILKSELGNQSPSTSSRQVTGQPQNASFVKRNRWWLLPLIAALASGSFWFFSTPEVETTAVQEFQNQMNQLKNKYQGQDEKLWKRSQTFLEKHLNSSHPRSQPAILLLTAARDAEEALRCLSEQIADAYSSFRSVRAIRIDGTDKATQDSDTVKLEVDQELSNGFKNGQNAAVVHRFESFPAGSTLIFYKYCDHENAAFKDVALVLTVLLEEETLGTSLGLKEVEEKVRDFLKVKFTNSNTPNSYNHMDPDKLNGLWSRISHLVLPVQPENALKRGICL

[20] = target: Alpha-bungarotoxin (Bungarus multicinctus) (UniProt P60615); test: alpha-bungarotoxin binders on microarray, profiling panel, artefact control for SMM control protein annotation, biochemical, small-molecule microarray, Alexa647 label, 635/667 nm fluorescence (AID 1117); conditions: alpha-BTX-A647 binding fluorescence, higher = more signal
Alpha-bungarotoxin (Bungarus multicinctus), sequence (P60615 whole entry, looked up): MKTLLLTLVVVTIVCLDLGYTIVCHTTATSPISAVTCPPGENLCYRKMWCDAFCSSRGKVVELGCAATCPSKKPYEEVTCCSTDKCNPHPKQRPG

Compound | composite z-score [1] | composite z-score [2] | composite z-score [3] | z-score [4] | composite z-score [5] | composite z-score [6] | composite z-score [7] | composite z-score [8] | composite z-score [9] | composite z-score [10] | composite z-score [11] | z-score [12] | composite z-score [13] | composite z-score [14] | composite z-score [15] | composite z-score [16] | composite z-score [17] | composite z-score [18] | composite z-score [19] | composite z-score [20]
COC(=O)[C@@]1(Cc2ccccc2N=[N+]=[N-])N=C(c2ccc(OCCCO)cc2)O[C@H]1c1ccccc1 | 1.34 | 0.0665 | 0.87 | 2.25 (inactive) | 0.818 | -0.253 | -0.285 | 0.666 | -0.385 | 0.575 | 1.34 | -3.38 | -0.319 | 0.694 | 0.278 | 0.0136 | 0.0121 | -0.466 | 1.37 | 0.873
COCCCNC(=O)[C@@]1(Cc2ccccc2)COC(c2ccc(OCCCO)cc2)=N1 | 1.7 | 0.583 | 1.11 | -0.37 (inactive) | 0.505 | 0.384 | -0.715 | -0.776 | -0.688 | 0.065 | 0.952 | -0.409 | -1.08 | 0.525 | 0.361 | 0.199 | 0.289 | -0.573 | 1.03 | 0.943
COCCCNC(=O)[C@@]1(Cc2ccccc2I)c2ccccc2C(=O)N(Cc2ccccc2Cl)[C@H]1c1ccc(CO)cc1 | 0.506 | 0.0418 | -0.261 | -0.964 (inactive) | -0.0568 | 0.575 | -0.0316 | 0.3 | 0.186 | 0.712 | 1.16 | -1.36 | 0.365 | 1.32 | 0.101 | 0.0101 | -0.154 | -0.364 | 0.164 | 0.752
C[N+](C)(C)CCCCNC(=O)[C@H]1C[C@H]2C(=O)NCC(=O)N2[C@H]1c1ccc(O)cc1 | 1.29 | 0.0645 | -0.31 | -1.01 (inactive) | 1.42 | 1.35 | 1.12 | 1.44 | 1.47 | 0.952 | 0.0571 | -0.463 | 0.794 | -1.08 | -0.966 | -0.103 | -0.291 | -0.0037 | 0.721 | 0.832
CN(C)CCCC[C@@H]1NC(=O)[C@H]2C[C@@H](C(=O)NCCCCCCNC(=O)CS)[C@@H](c3ccc(O)cc3)N2C1=O | 1.74 | -0.172 | 0.314 | -0.296 (inactive) | -0.31 | -0.323 | 0.0264 | 1.27 | -0.17 | 0.947 | 1.3 | 0.344 | -0.603 | -0.445 | -0.107 | -0.221 | 0.194 | -0.541 | 2.53 | -0.945
CC(=O)NCCCC[C@@H]1NC(=O)[C@H]2C[C@@H](C(=O)NCCCCCN)[C@@H](c3cccc(OCCO)c3)N2C1=O | 0.878 | -0.0159 | 0.366 | -1.77 (inactive) | 0.757 | 0.4 | 0.103 | 0.0957 | 0.142 | 0.602 | 0.783 | 0.572 | 0.0306 | 1.27 | 1.35 | -0.0403 | -0.0119 | -0.392 | 0.718 | 1.82
O=C(N1CCOCC1)[C@@]1(CCS(=O)(=O)c2ccccc2)COC(c2ccc(OCCCO)cc2)=N1 | 0.495 | 0.0641 | 0.691 | 0.122 (inactive) | 0.94 | 0.443 | -0.935 | -0.827 | -0.899 | -0.704 | 0.901 | -1.18 | -1.21 | 1.25 | 0.0541 | -0.124 | 0.314 | -0.824 | 0.622 | -0.422
[N-]=[N+]=NCc1ccccc1C[C@@]1(C(=O)NCCN2CCOCC2)N=C(c2ccc(OCCCO)cc2)O[C@@H]1c1ccccc1CN=[N+]=[N-] | 0.668 | 0.914 | 0.491 | 0.139 (inactive) | 1.15 | 0.602 | 0.244 | 1.29 | 0.855 | 0.817 | 1.42 | -2.7 | 0.461 | 1.68 | 0.191 | 0.0037 | 0.199 | 0.291 | 0.272 | 1.04
CCOC(=O)C[C@H]1[C@H](OC(=O)c2cc3ccccc3oc2=O)[C@@H](NC(=O)c2ccc3ccccc3n2)c2cc(OCCCO)ccc2N1C(=O)c1ccc2ccccc2n1 | 0.522 | 0.273 | -0.033 | 0.613 (inactive) | 1.13 | 0.743 | 0.503 | 1.3 | 1.01 | 0.626 | 0.412 | -2.04 | 1.09 | -0.145 | -0.36 | 0.172 | 0.01 | -0.158 | 0.816 | 0.214
COc1ccc([Si](C)(C)[C@@H]2[C@@H](CC(=O)N(CCO)Cc3ccccc3)O[C@]3(C(=O)N(Cc4ccc(N5CCOC5=O)cc4)c4ccccc43)[C@H]2C)cc1 | 0.851 | 0.232 | 0.0947 | 0.24 (inactive) | 0.472 | 0.218 | 0.467 | 1.09 | 0.71 | 0.529 | 0.542 | -4.45 | 0.491 | 0.515 | 0.385 | -0.0337 | 0.321 | 0.264 | 1.02 | 0.989
COCCCNC(=O)[C@]1(CCS(=O)(=O)c2ccccc2)N=C(c2ccc(OCCCO)cc2)O[C@@H]1c1ccccc1 | 1.86 | 0.126 | 0.937 | -0.594 (inactive) | 1.01 | 1.01 | 0.304 | 0.485 | 0.0266 | 0.455 | 1.11 | -0.995 | 0.494 | 1.62 | 0.214 | 0.0179 | -0.161 | -0.315 | 1.8 | 1.5
